High-throughput results deposited in PubChem by National Center for Advancing Translational Sciences (NCATS).
HP1b binding inh: HP1-beta chromodomain-methylated histone interaction inhibition; AlphaScreen HP1-beta / biotin-H3K9me3 peptide binding; Potency, µM (titrated, usually from 114 µM), for the others: top-dose activity change, negative = inhibition, usual class: inhibitors; P83916; AID 540317; hit rate 0.56% among 390,000; also: nearly all actives have a fitted effect of over 70% in size
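AlphaScreen: HP1-beta (50 nM) preformed 30 min with biotin-H3(1-18)K9me3 peptide (50 nM) in PBS pH 7.4, 0.01% Tween-20. Compound added for 30 min at RT, then streptavidin donor/nickel chelate acceptor beads (10 ug/mL) for 30 min.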
Sfp inh: Sfp phosphopantetheinyl transferase inhibition; Biochemical Sfp PPTase activity, qHTS; Potency, µM, for the others: largest response in the series, negative = inhibition, usual class: inhibitors; hit rate 3.5% among 310,000;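 also: the enzyme is Sfp with the accession as filed and its product quenches rhodamine fluorescence; 0% = enzyme reaction without inhibitor and -100% = no enzyme wells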
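Sfp 15 nM + cpd, 15 min RT; start w/ rhodamine-CoA 5 uM, BHQ-2-YbbR 12.5 uM (final); 50 mM Hepes pH 7.6, 10 mM MgCl2, 0.01% NP-40, 0.01% BSA; read 525/598 nm at 0 and 30 min.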
BAZ2B inh: BAZ2B (human) inhibition | Q9UIF8 | AlphaScreen BAZ2B-H3K14Ac peptide displacement | Potency, µM (titrated, usually from 114 µM), without a hit: at the highest dose activity change, negative = inhibition, hits mostly inhibitors | hit rate 4.4% among 360,000 | AID 504333; also: % is scaled to controls: 0 for no effect and ±100 for the full control effect; nearly all actives have a fitted effect of over 60% in size
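AlphaScreen displacement: compounds (up to 110uM) incubated 30 min at room temperature with a preformed 50 nM BAZ2B/50 nM biotinylated H3K14Ac peptide complex in PBS pH 7.4 with Tween-20. Donor and acceptor beads at 10 ug/mL final added, 20 min light-protected before reading.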
G9a block: inhibitors of human histone lysine methyltransferase G9a. Q96KQ7. hit rate 8.8% among 350,000. Potency, µM (titrated, usually from 102 µM), without a hit: top-dose activity, negative = inhibition, usual class: inhibitors. G9a H3K9 monomethylation, AlphaScreen, 2 h; also: % is scaled to controls: 0 for no effect and ±100 for the full control effect; nearly all actives have a fitted effect of over 75% in size
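Step 1: enzyme (final 20 nM) with compound, 15 min RT. Step 2: substrate peptide 500 nM and SAM 20 uM, 2 h RT. Step 3: anti-H3K9me1 antibody and AlphaScreen beads, 10 min, then plate read.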
PLK1 PBD block: inhibitors of human PLK1 polo-box domain binding; P53350; Plk1 PBD binding of FITC phosphopeptide, fluorescence polarization; Potency, µM, inactives show max response, negative = inhibition, hits mostly inhibitors; hit rate 2.8% among 360,000; AID 720504; also: series mostly up to about 57 µM; % is scaled to controls: 0 for no effect and ±100 for the full control effect; nearly all actives have a fitted effect of over 65% in size
JMJD2A Tudor inh: inhibitors of human JMJD2A Tudor domain; Potency, µM (titrated, usually from 114 µM), inactives show top-dose activity change, negative = inhibition, actives largely listed as inhibitors; hit rate 4.4% among 390,000; O75164; AID 504339; AlphaScreen JMJD2A-Tudor / H3K4me3 peptide binding; also: % is scaled to controls: 0 for no effect and ±100 for the full control effect; nearly all actives have a fitted effect of over 50% in size
Target sequence (O75164 whole entry, looked up, the tested form may be a part): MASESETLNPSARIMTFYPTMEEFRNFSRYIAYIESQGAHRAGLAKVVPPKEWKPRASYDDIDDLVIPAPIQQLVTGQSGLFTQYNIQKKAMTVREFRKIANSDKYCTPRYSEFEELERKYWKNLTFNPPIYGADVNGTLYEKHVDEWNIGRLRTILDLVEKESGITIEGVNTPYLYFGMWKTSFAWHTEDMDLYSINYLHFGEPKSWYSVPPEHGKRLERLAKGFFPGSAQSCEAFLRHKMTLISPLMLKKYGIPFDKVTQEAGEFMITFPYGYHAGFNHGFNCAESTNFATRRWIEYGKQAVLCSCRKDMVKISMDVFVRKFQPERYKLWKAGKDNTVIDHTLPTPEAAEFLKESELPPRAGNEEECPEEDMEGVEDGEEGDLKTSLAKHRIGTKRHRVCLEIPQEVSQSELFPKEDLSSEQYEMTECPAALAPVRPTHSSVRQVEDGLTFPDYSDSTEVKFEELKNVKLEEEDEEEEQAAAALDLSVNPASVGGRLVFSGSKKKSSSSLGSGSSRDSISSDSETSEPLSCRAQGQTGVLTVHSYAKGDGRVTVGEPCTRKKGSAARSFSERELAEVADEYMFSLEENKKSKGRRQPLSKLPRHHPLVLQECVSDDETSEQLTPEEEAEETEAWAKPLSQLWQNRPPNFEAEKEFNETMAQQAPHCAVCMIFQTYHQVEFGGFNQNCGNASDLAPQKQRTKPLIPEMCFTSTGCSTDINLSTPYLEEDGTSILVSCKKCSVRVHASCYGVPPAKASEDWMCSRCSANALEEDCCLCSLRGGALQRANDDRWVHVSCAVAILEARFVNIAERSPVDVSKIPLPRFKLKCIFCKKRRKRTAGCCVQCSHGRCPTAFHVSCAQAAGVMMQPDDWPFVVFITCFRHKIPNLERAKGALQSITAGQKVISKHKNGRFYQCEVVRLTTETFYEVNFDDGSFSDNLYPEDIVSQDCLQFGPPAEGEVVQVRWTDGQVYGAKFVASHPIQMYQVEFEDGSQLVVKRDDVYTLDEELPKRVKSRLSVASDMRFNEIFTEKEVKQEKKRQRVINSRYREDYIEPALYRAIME
An asterisk follows results filed as active; ? = inconclusive; . = no result given; ! = a repeat was not active; [ ] = dose if it differs, or a comment. Most compounds without a hit are left out; they make up all but 12% or so of the library. Calls follow the shape of the dose curve; as a rule, active = well fitted curve in the direction sought with a large enough effect; inconclusive = small, poorly fitted or top-dose-only effect, or another doubt; inactive = no such curve, though single readings can be large; an effect the other way counts as inactive or inconclusive. Potency is read from the fitted curve at half-maximal effect.

SMILES	HP1b binding inh	Sfp inh	BAZ2B inh	G9a block	PLK1 PBD block	JMJD2A Tudor inh
N=C(N)c1ccc(N=Nc2c(O)ccc3c2[nH]c2ccccc23)cc1	71µM*	.	.	.	-8%	56µM*
Cc1coc(C)c1C(=O)CC1(O)C(=O)N(Cc2ccccc2)c2ccccc21 (stereo unspecified)	?	?	?	-39%[59 µM]	27µM*	89µM*
C#CCOCCOCCOCCNc1nc(N2CCN(C(=O)Cn3cc(CCO)nn3)CC2)nc(N2CCN(C(=O)[C@H]([C@@H](C)CC)n3cc(CCCN=C(N)N)nn3)CC2)n1	33%	.	.	.	2%	-14%
COc1cc(/C=N/n2c(C)n[nH]c2=S)ccc1OCc1ccc(F)cc1	-3%	-24%	-15%	1.3µM*	-25%	79µM*
CC(Sc1ncn[nH]1)C(=O)NCc1ccccc1 (stereo unspecified)	22%	14%	0%	39%	-13%	-12%
COC(=O)N1CCC2(CCN(C(=O)NC(C)C)CC2)CC1	.	9%	.	-39%[12.7 µM]	.	.
CC(=O)Nc1ccc2c(=O)n(-c3ccccc3)sc2c1	.	.	.	.	2.4µM*	.
Cc1nc2cc(-c3ccccc3)nn2c(C)c1CCC(=O)N1CCN(c2ccc(F)cc2)CC1	5%	.	-32%	-11%[59 µM]	.	-28%
CCOc1cccc2cc(C(N)=O)c(=N)oc12	28%[57 µM]	18%	-4%	32µM*	-6%	-3%
Cc1ccc([C@@H]2CC(=O)[C@@H]3CN(S(=O)(=O)c4ccc(C)cc4)[C@H](c4ccccc4)C[C@@H]3N2S(=O)(=O)c2ccc(C)cc2)cc1	.	.	.	.	0%	.
CC(C)c1ccc(S(=O)(=O)c2nnn3c2nc(N2CCOCC2)c2sccc23)cc1	86%	.	-3%	12%[59 µM]	.	1%
O=C(Nc1cc([N+](=O)[O-])ccc1N1CCOCC1)c1cccs1	30%	4%	-2%	10%	-8%	-24%
COc1ccc(-c2[nH]ncc2CN(CC2CCC(=O)N2)C(C)C)cc1F (stereo unspecified)	-14%[57 µM]	8%	-10%	?	27µM*	?
Cc1cc(C(=O)OCC(=O)Nc2cccc(S(=O)(=O)N(C)C)c2)c(C)o1	-12%	13%	-25%	-3%	-3%	-28%
CCN1CCN(C(c2ccc(OC)c(OC)c2)c2nnnn2C(C)(C)C)CC1 (stereo unspecified)	13%	-2%	?	-13%[12.7 µM]	?	-10%[11.4 µM]
O=C(O)[C@@H]1CCCN1S(=O)(=O)c1cccc2cccnc12	29%	.	6%	-2%[2.33 µM]	-15%	-15%
CC(=O)NC1C(=O)N(CCN2CCOCC2)c2ccc(Br)cc21 (stereo unspecified)	?	?	10µM*	3.2µM*	-12%	8.9µM*
C(=N\N1CCN(Cc2ccccc2)CC1)/c1ccccc1	5%	9%	?	?	?	-10%[11.4 µM]
COc1ccccc1Sc1ccccc1/C=N/NC(N)=O	43%	2%	-2%	50µM*	1%	-1%
CCOC(=O)c1ccc(S(=O)(=O)NNC(=O)COc2cccc(C)c2)cc1	41%	18%	-1%	-19%[59 µM]	?	7%[57.1 µM]
COc1ccc(-c2csc(=Nc3ccccc3)n2CCO)cc1	?	-7%	13µM*	40µM*	-21%	45µM*
FC(F)(F)c1ccccc1Nc1nccs1	57%	-13%	-2%	?	-11%	50µM*
Cc1cc(C)nc(NNC2=CC(=[N+]3CCCC3)CCC2)n1	?	-98%	-8%	?	-21%	3.2µM*
O=C(O)c1ccccc1SC1=NS(=O)(=O)c2ccccc21	.	.	.	.	.	-15%
N#Cc1c(/N=C/c2ccc(-c3ccccc3C(=O)O)o2)sc2c1CCCC2	-33%	3%	45µM*	32µM*	38µM*	79µM*
SMILES	HP1b binding inh	Sfp inh	BAZ2B inh	G9a block	PLK1 PBD block	JMJD2A Tudor inh
COc1cc(C(C(=O)NCC2CCCO2)N(C(=O)Cn2nnc3ccccc32)c2ccc(OC)c(OC)c2)ccc1O (stereo unspecified)	28%	15%	2%	25%[59 µM]	6%	0%
Cc1cc(N)ccc1N1CCCC1	50µM*	14µM*	45µM*	?	?	20µM*
O=C(CN1CCN(Cc2ccccc2Cl)CC1)N/N=C/C=C/c1ccco1	4%	-21%	-33%	?	-1%	-36%
CC(C)S(=O)(=O)C1=NSC2=NC(=O)/C(=C\c3ccc(-c4ccccc4)o3)C(=N)N21	1%	-1%	?	?	30µM*	-26%
COC(=O)c1c(NC(=O)C2CC=CCC2C(=O)O)sc(C(N)=O)c1C (stereo unspecified)	10%	-23%	-5%	18µM*	-23%	-24%
Cc1cc(=O)c2c(O)c3c(O)cc(=O)c4c3c3c(cc(O)c1c23)C(C)(C)C=4O	.	56µM*!	.	.	.	.
Cc1c2c(c(C)n1C)C(C(=O)NC1CCCCC1)N(Cc1ccccc1)C2=O (stereo unspecified)	12%	13%	.	50µM*	-19%	-10%
CC(C)c1ccc(NC(=O)Cn2c(=O)oc3ccccc32)cc1	41%	4%	-1%	4%	-3%	-5%
CC(C)CCn1c(=O)c2sccc2n2c(CCCC(=O)NCCc3ccccc3)nnc12	37%	.	-23%	6%[59 µM]	.	-6%
O=C(COC(=O)c1cc[n+]([O-])cc1)Nc1cc([N+](=O)[O-])ccc1Cl	10%	.	10%	-3%	-16%	-19%
O=C(O)CCN1C(=O)C(=C2CCCCCC2)SC1=S	35%	50µM*	10%	45µM*	?	-13%
CCOc1ccc(OCCOc2ccc(/C=C/C(=O)O)cc2OCC)cc1	6%	17%	-2%	?	-6%	-7%
Cc1c(S(=O)(=O)N2CCCCC2)c(=O)n(C)c(=O)n1C	-2%	.	-3%	0%	-3%	-24%
COc1cc([C@@H]2c3cc4c(cc3[C@@H](O[C@@H]3O[C@H]5CO[C@@H](C)O[C@@H]5[C@@H](O)[C@H]3O)[C@@H]3COC(=O)[C@@H]23)OCO4)cc(OC)c1O	.	89µM*	.	.	.	.
COc1ccc(NCCNc2ccc(OC)cc2)cc1	-18%	-3%	50µM*	9%[0.0925 µM]	-3%	?
